# TDP-43 yeast inh – TDP-43 toxicity inhibition in yeast; actives 1.8% (n = 410,000); Potency, µM (top dose mostly 46.1 µM), for inactives: top-dose growth rescue (activation), actives largely listed as activators; TDP-43 expressing yeast growth rescue, BacTiter-Glo, 24 h; also: potency is read from the fitted curve at half-maximal effect; % of control where 0% means no effect; nearly all actives have a fitted effect of over 50% in size
#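 Cell-based yeast growth screen: TDP-43 expression induced in galactose, inoculum OD600=0.02 after raffinose pregrowth to mid-log. Read-out BacTiter-Glo luminescence at 24 hr, 30 deg C; inhibition of toxicity seen as signal increase.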
# pAkt inh – inhibitors of Akt phosphorylation; Neuro2A IGF-stimulated pAkt S473 HTRF, 20 min; active compounds read low; activity change, % for hits at 50 µM; actives 0.32% (n = 360,000); AID 651550; in the data active = activity change below about -80%; inconclusive = mostly about -51% to -80%; also: % is scaled to controls: 0 for no effect and ±100 for the full control effect
#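 Single-point screen (50 µM final compound) in Neuro2A cells stimulated 20 min with 6 nM IGF at 37 deg C. After lysis, Ser473-phosphorylated Akt read by HTRF (ex 330 nm, em 615/665 nm) as the 665/615 ratio.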
# FUS yeast rescue – FUS proteinopathy suppression in yeast. S. cerevisiae FUS-expressing, growth rescue, OD600, 24 h. Potency, µM (doses to about 76.6 µM), usual class: activators. AID 1347120. actives 0.24% (n = 390,000);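 also: potency is read from the fitted curve at half-maximal effect; plate controls were DMSO vehicle for no effect and reference control for full effect; nearly all actives have a fitted effect of over 55% in size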
#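 Quantitative HTS measuring growth restoration of FUS-toxic yeast. Galactose-induced cells (OD 0.005) were exposed 24hr at 30C to compounds at several concentrations, then absorbance at 600 nm was recorded.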
# aSyn yeast inh – alpha-synuclein toxicity inhibition in yeast; AID 652106; Potency, µM (series often up to 46.1 µM), without a hit: at the top dose growth rescue (activation), most hits filed as activators; Yeast expressing alpha-synuclein, growth rescue, BacTiter-Glo, 24 h; actives 0.14% (n = 370,000); also: potency is read from the fitted curve at half-maximal effect; % of control where 0% means no effect; nearly all actives have a fitted effect of over 65% in size
#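 Readout is rescue of growth in alpha-synuclein-expressing yeast, so inhibitors of toxicity appear as activators. Growth after 24 hr at 30 deg C in galactose medium is quantified by luminescence.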
# Abeta rescue – restores growth of yeast expressing A-beta42 peptide; AID 1347071; yeast expressing A-beta42, growth rescue, OD600, 48 h; response scale: 0% DMSO, 100% iron-clioquinol control; actives 0.063% (n = 410,000); Potency, µM (highest dose often 46.1 µM), hits mostly activators; also: potency is read from the fitted curve at half-maximal effect; nearly all actives have a fitted effect of over 55% in size
#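 Yeast growth medium received pinned compounds, then yeast cells expressing toxic A-beta were added; plates incubated at 30 C for 48 hr. Growth read as absorbance at 600 nm, normalized to DMSO and equimolar FeCl3 plus clioquinol controls.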
# * = called active by the depositor; i = inactive; ? = inconclusive; nt = not tested or not shown; [ ] = dose if it differs, or a comment. Compounds with a hit are over-represented: about 2.3% of the library has one in this group of screens. Unless noted, calls follow the shape of the dose curve; as a rule, active = well fitted curve in the direction sought with a large enough effect; inconclusive = small, poorly fitted or top-dose-only effect, or another doubt; inactive = no such curve, though single readings can be large; an effect the other way counts as inactive or inconclusive.
SMILES,TDP-43 yeast inh,pAkt inh,FUS yeast rescue,aSyn yeast inh,Abeta rescue
CNc1oc(-c2cccs2)nc1S(=O)(=O)c1ccccc1,-15%,i,i,1%,i
COc1cccc(-n2ccnc2SCC(=O)Nc2cccc(C)c2C)c1,16µM*,nt,i,2%,i
CC(C)(C)NC(=O)C(c1ccnc2ccccc12)n1c(=O)c(-c2cc3ccccc3[nH]2)nc2ccccc21 (configuration not stated),14%,i,?,?,i
Cc1nc(Nc2ccc(S(N)(=O)=O)cc2)sc1C(=O)Nc1ccccc1,-9%,i,i,-2%,i
c1cncc(-c2nnc(SCc3cccc4ccccc34)o2)c1,16µM*,i,i,10%,i
Cc1ccc(Nc2c(N)c(=O)oc3ccccc23)cc1,14µM*,i,i,1%,i
CCCN1C(=O)c2ccccc2NC1c1ccc(OC)c(COc2cccc(C)c2C)c1 (configuration not stated),nt,nt,nt,4%,nt
COc1ccc(OCC(=O)Nc2cccc3cccnc23)cc1,13µM*,nt,i,nt,i
CCOC(=O)c1ccc(NS(=O)(=O)c2cn(C)c(C)n2)cc1,16%,nt,i,-9%,i
Cc1ccc2nc(-c3cccc(Br)c3)c(Cc3cccc(Cl)c3)n2c1,35µM*,i,i,1%,i
Clc1cccc(CNc2ccn3nc(-c4ccco4)cc3n2)c1,16µM*,i,i,?,i
O=C(NNc1nc2c(F)cccc2s1)C1COc2ccccc2O1 (configuration not stated),-12%[0.397 µM],i,i,2%,i
CC1C(=O)N2CCCc3cc(S(=O)(=O)Nc4ccc(Br)cc4F)cc1c32 (configuration not stated),3%,nt,i,nt,i
CCOC(=O)N1CCN(C(=O)CN2C(=O)/C(=C\c3cccc(OC)c3)SC2=S)CC1,nt,nt,nt,14%,nt
CN(C)CCSc1nnc2sc3ccccc3n12,9%,-106%*,i,1%,i
OC[C@@H]1CN(Cc2ccccc2)C[C@H](n2cnc3c(N4CCN(c5ccccc5)CC4)ncnc32)O1,17%,nt,20µM*,27%,i
O=C(Nc1ccc(Cl)c(Cl)c1)c1cccnc1,18µM*,i,i,-1%,i
c1ccc(OCc2nc(-c3ccccc3)no2)cc1,0%,i,i,-6%,i
COC(=O)[C@@]12CCCCN1[C@H](c1ccc(SC3CCCCC3)c(OC)c1)[C@@H]1C(=O)N(C)C(=O)[C@@H]12,20%,i,i,?,i
Cc1cccc(NC(=O)CSc2nc3ccc(NC(=O)c4ccco4)cc3s2)c1,13%,nt,i,nt,i
CCn1c(/C=C/c2ccc(O)cc2)nc2ccccc2c1=O,18µM*,i,i,2%,i
CCOc1ccc(CCNC(=O)CCSCc2cccc(Cl)c2)cc1OCC,22µM*,nt,i,nt,i
COc1ccc(-c2cc3ccc(O)c(CN4CCC(C)CC4)c3oc2=O)cc1,0%,nt,i,nt,i
CC(=O)c1c(C)oc2ccc(N(C(=O)c3ccncc3)S(=O)(=O)c3ccc(F)cc3C)cc12,20µM*,nt,?,nt,i
CCOc1ccc(NC(=O)CC2C(=O)N(c3ccc(OC)cc3)C(=O)N2C2CCCCC2)cc1 (configuration not stated),-12%,nt,40µM*,nt,i
SMILES,TDP-43 yeast inh,pAkt inh,FUS yeast rescue,aSyn yeast inh,Abeta rescue
Cc1ccc(-c2csc3ncnc(N4CCN(S(=O)(=O)c5cccs5)CC4)c23)cc1,4.5µM*,i,nt,15%,i
Cc1ccc(NC(=O)Cc2sc(C)nc2-c2ccc(C)cc2)cc1,-8%,i,nt,6%,i
Cc1ccc(S(=O)(=O)N2CCCC(C(=O)NCCN3CCC(Cc4ccccc4)CC3)C2)cc1 (configuration not stated),nt,nt,i,nt,nt
COC(=O)c1cn(CCOc2ccccc2OC)c2ccccc12,?,i,i,15%,i
Cc1ccccc1C(=O)Oc1ccc(Cl)cc1C(=S)N1CCOCC1,13µM*,i,i,-9%,i
CC(c1ccccc1)C1CC(=O)N(c2ccc(C(=O)O)cc2)C1=O (configuration not stated),-20%,-81%*,i,0%,i
COCCCCOc1cc2nc(N3CCCN(C)CC3)nc(NC3CCN(C)CC3)c2cc1OC,nt,nt,nt,-7%,nt
Cc1ccc(CC(=O)NCc2nc(-c3ccccc3)no2)cc1,13µM*,nt,i,nt,i
COc1ccc(C(=O)NCC(=O)OCC(=O)c2cccc3ccccc23)cc1,nt,nt,nt,17%,nt
CNC(=O)c1c(NC(=O)c2ccc(N3C(=O)CCC3=O)cc2)sc2c1CCC(C)C2 (configuration not stated),32µM*,i,nt,1%,i
O=C(/C=C/Nc1cccc([N+](=O)[O-])c1)c1ccco1,-1%,i,i,13µM*,i
COc1cccc(-c2nc(N3CC(C)CC(C)C3)c3ccccc3n2)c1O (configuration not stated),13µM*,i,i,7%,i
CC1(C)N=C(SCC(=O)Nc2ccc(Cl)cc2)C(c2ccccc2)=N1,32µM*,i,i,0%,i
COc1ccc(C2NC(=S)N(c3ccccc3)C(C)=C2C(=O)Nc2ccccc2)cc1 (configuration not stated),7%,i,i,1%,i
CC1CCc2nc(NC(=O)C3CC3)sc2C1 (configuration not stated),14%,i,i,-9%,i
Cc1ccccc1-c1nnc(C2CCN(S(=O)(=O)c3ccc(Cl)cc3)CC2)o1,13%[9.22 µM],nt,i,nt,i
COc1ccc2oc(-c3ccc(C)c(NC(=O)c4ccc5c(c4)OCCO5)c3)nc2c1,0%,nt,i,nt,i
Cc1nc(N2CCCC2)ncc1C(=O)Nc1ccc(F)cc1F,?,nt,i,nt,i
O=C(CN1C(=O)COc2ccc(S(=O)(=O)NC3CCCC3)cc21)Nc1ccc(F)c(Cl)c1,-4%,nt,20µM*,nt,i
c1ccc(COc2cccc(-c3cc4nc(NCc5cccs5)ccn4n3)c2)cc1,-19%,i,i,-25%,i
COc1ccccc1N1CCN(C(=O)c2sc3nc(-c4ccc(F)cc4)cn3c2C)CC1,11µM*,i,?,17%,i
COc1ccccc1NC(=O)c1ccc2oc(=O)c(S(=O)(=O)c3ccccc3)cc2c1,-12%,nt,i,nt,i
COc1cccc(/C=C/c2nc(C#N)c(N3CCC(C(N)=O)CC3)o2)c1,9%,nt,i,nt,i
Cc1cc(C)cc(NS(=O)(=O)c2ccc(-c3cnc(C4CC4)o3)cc2)c1,?,nt,?,?,i
CCCS(=O)(=O)c1c(S(=O)(=O)CCC)c2cc(C(C)(C)C)ccn2c1C(=O)c1ccccc1,-8%,nt,18µM*,nt,i
Fc1ccc(N/N=C/c2ccc(N3CCOCC3)cc2)c(F)c1,18µM*,i,i,13%,i
Cc1ccc(O)c(-c2cc(-c3ccccc3F)[nH]n2)c1,20%,nt,i,-14%,i
O=c1c2c3c(sc2n(Cc2cc(=O)n4ccccc4n2)c(=O)n1-c1ccccc1)CCC3,19%,nt,i,nt,i
COc1ccc2ccccc2c1CN1CCN(Cc2ccccc2)CC1,-5%,i,i,0%,i
COc1ccccc1/C=N/NC(=O)c1ccccc1Cl,-9%,i,i,-2%,i

# Screens deposited in PubChem BioAssay by National Center for Advancing Translational Sciences (NCATS).
